Our source for the outcome values is PubChem BioAssay AID651949 (Broad Institute, 2012).

Measured potencies and affinities stand elsewhere. Active and inactive are the calls of the source.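 Rule for the calls: active = compounds lowering cell ATP signal whose fitted half-maximal concentration is at most twice the top tested dose; inconclusive = flat curve with 30 to 70% signal loss, or poor fit; inactive = the rest.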

This assay in a line: HEK293T cell cytotoxicity, dose response, cytotoxicity control, CellTiter-Glo luminescence, dry powder, set 6 (AID 651949). In general terms: Cellular ATP, detected with luciferase, serves as a proxy for viable cell number.

Take `COc1cccc(-c2nnc(SCc3ccccc3)o2)c1`: the compound was called inactive.

As for `FC(F)(F)Oc1ccccc1CSc1nnc(-c2ccccc2)o1`, the compound was called inactive.

In the case of `Clc1ccccc1CSc1nnc(-c2ccccc2)o1`, the outcome was inactive.

As to `COc1ccc(-c2nnc(SCc3ccccc3)o2)cc1`, the compound was called inactive.

`FC(F)(F)c1cccc(CSc2nnc(-c3ccccc3)o2)c1`: the result was inactive.

On to `Fc1cccc(-c2nnc(SCc3ccccc3)o2)c1`, for which the call was inactive.

In the case of `Clc1cccc(-c2nnc(SCc3ccccc3)o2)c1`, the outcome was inactive.

As for `Cc1ccccc1CSc1nnc(-c2ccccc2)o1`, the compound was called inactive.

With `COc1ccc(-c2nnc(SCc3ccccn3)o2)cc1`, the result was inactive.

In the case of `Fc1ccccc1CSc1nnc(-c2ccccc2)o1`, the call was inactive.

`CN(C)CCSc1nnc(-c2ccccc2)o1`: the call was inactive.

On to `Fc1cccc(-c2nnc(SCc3ccccn3)o2)c1`, for which the outcome was inactive.

With `c1ccc(-n2cc(CSc3nnc(C4CCCC4)o3)nn2)cc1`, the compound was called inactive.

As to `O=C(Cc1ccccc1)C(C(=O)c1nnc(-c2ccccc2)o1)c1ccccc1` (stereo unspecified), the compound was classed as inactive.

Turning to `Fc1ccc(-c2nnc(SCc3cn(Cc4ccccc4)nn3)o2)cc1`, the compound was classed as inactive.

Regarding `FC1(F)CN(CCSc2nnc(-c3ccccc3)o2)C1`, the outcome was inactive.
